# Sampled rows, rich in hits. Any-hit rate of the full collection: about 2.3%.
# A549 viability = Nrf2 qHTS screen for inhibitors: counterscreen for cytotoxicity; Potency, µM (titrated, usually from 46 µM), for the others: at the highest dose activity change, negative = cytotoxicity, usual class: inhibitors; actives 0.16% (n = 390,000); A549 ARE-Fluc cells, CellTiter-Fluor viability, 18-24 h; AID 504648, 2011; also: potency is read from the fitted curve at half-maximal effect; % is scaled to controls: 0 for no effect and ±100 for the full control effect
#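 A549 ARE-Fluc cells in 5% FBS OPTI-MEM, 5000 cells/well, rested 2 h then exposed to compounds in concentration-response for 18-24 h at 37 °C. Viability by CellTiter-Fluor fluorescence (Ex 405/Em 525) after 30 min; luciferase luminescence (BugLite, 15 min, RT) read afterwards.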
# Nrf2 block = Nrf2 qHTS screen for inhibitors; Potency, µM (top dose mostly 46 µM), without a hit: at the top dose activity change, negative = inhibition, usual class: inhibitors; A549 ARE-Fluc reporter, luciferase luminescence, 18-24 h; actives 2.1% (n = 360,000); also: potency is read from the fitted curve at half-maximal effect; % is scaled to controls: 0 for no effect and ±100 for the full control effect; nearly all actives have a fitted effect of over 60% in size
#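 Two sequential reads on A549 ARE_Fluc cells exposed to compound for 18-24 h: a CellTiter-Fluor fluorescence read for viability, then a luciferase luminescence read for Nrf2/ARE activity.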
# Nrf2 activator = qHTS of Nrf2 Activators. AREc32 ARE-luciferase reporter (MCF7-derived line), luminescence, 24 h. Potency, µM (titrated, usually from 46.1 µM), for the others: top-dose activation, usual class: activators. actives 0.31% (n = 410,000). AID 624171, 2012; also: potency is read from the fitted curve at half-maximal effect; % of control where 0% means no effect; nearly all actives have a fitted effect of over 65% in size
#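 Luminescent ARE reporter assay in AREc32_Fluc cells: overnight plating at 37 deg C, 24 hr compound incubation, Steady-Glo added, 30 min RT before reading.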
# Mito fusion yeast = qHTS Assay for Small Molecule Inhibitors of Mitochondrial Division or Activators of Mitochondrial Fusion | S. cerevisiae fusion-defective mutant growth rescue, CellTiterGlo 48 h | Potency, µM (series often up to 46.1 µM), for the others: at the highest dose growth rescue (activation), usual class: activators | actives 0.23% (n = 320,000) | AID 485298, 2010; also: potency is read from the fitted curve at half-maximal effect; % of control where 0% means no effect; nearly all actives have a fitted effect of over 45% in size
#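 Growth-rescue viability read-out: after 48 h at the non-permissive 37C in glycerol/ethanol YPEG, yeast mitochondrial fusion mutants are measured by CellTiterGlo luminescence; compounds (23 nl pinned per well) restoring growth score as division inhibitors or fusion activators.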
# miR-21 act = qHTS Assay for Modulators of miRNAs and/orActivators of miR-21; HeLa miR-21 FLuc reporter, luciferase, 48 h; Potency, µM (titrated, usually from 38.3 µM), for inactives: top-dose activity change, positive = activation, usual class: activators; 340,000 tested, under 10 active;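 also: % of control where 0% means no effect; miR-21 action dims this reporter so a rising signal means less miR-21 action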
#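 Luminescence from a firefly luciferase reporter carrying a miR-21 binding site downstream, stably expressed under a CMV promoter in HeLa cells that make miR-21 endogenously, reports miRNA modulation after 48 h compound exposure up to approximately 40uM final.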
# Numbers without * were called inactive; ? = inconclusive; . = no result given. Calls follow the shape of the dose curve; as a rule, active = well fitted curve in the direction sought with a large enough effect; inconclusive = small, poorly fitted or top-dose-only effect, or another doubt; inactive = no such curve, though single readings can be large; an effect the other way counts as inactive or inconclusive.
SMILES,A549 viability,Nrf2 block,Nrf2 activator,Mito fusion yeast,miR-21 act
Cc1nn(Cc2ccc(Cl)cc2Cl)c(C)c1NC(=O)c1ccc(COc2cc(Cl)ccc2Cl)o1,-23%,12µM*,0%,-2%,12%
CCC(=O)N1CCc2cc(S(=O)(=O)NC(C(=O)Nc3cc(OC)cc(OC)c3)C(C)C)ccc21 (stereo not drawn),10%,13%,7%,.,-4%
COc1ccc(NC(=O)c2cc3n(n2)C(C(F)(F)F)CC(c2ccc4c(c2)OCO4)N3)cc1OC (stereo not drawn),-26%,23µM*,0%,0%,-7%
CCOC(=O)c1c(S(=O)(=O)N2CCCC(C(=O)NCc3cccc(OC)c3)C2)c(C)n(C)c1C (stereo not drawn),12%,.,0%,.,3%
O=S(=O)(c1ccc(NC(=S)N/N=C/c2ccc(Oc3ccccc3)cc2)cc1)N1CCOCC1,2%,-6%,-1%,-4%,-5%
CCOc1ccc(-c2nnc(N3CCCCC3)c3ccccc23)cc1,-28%,26µM*,-1%,-5%,1%
COc1ccc(C2C3=C(N=CN(CCN4CCOCC4)C3N)Oc3ccccc32)cc1OC (stereo not drawn),-1%,8%,.,.,.
COc1ccc(CC2(CO)CCN(S(=O)(=O)c3c(C)nn(C)c3Cl)CC2)cc1,-4%,2%,1%,5%,-5%
CCN(C1CCCCC1)S(=O)(=O)c1ccc(S(=O)(=O)NCc2ccncc2)cc1,-2%,8.2µM*,-1%,7%,19%
CC1CCN(CC(CS(=O)(=O)c2ccc([N+](=O)[O-])cc2)N2CCC(C)CC2)CC1 (stereo not drawn),?,23µM*,3%,-9%,2%
O=C(N/N=C(\c1ccccc1)c1ccccn1)c1cccc([N+](=O)[O-])c1,-14%,9.2µM*,0%,-2%,16%
Cc1ccc(S(=O)(=O)/N=C2\C=C(Nc3ccc(O)cc3)C(=O)c3ccccc32)cc1,16µM*,18µM*,-4%,.,.
Cc1ccc(NS(=O)(=O)c2cc3c(cc2Cl)CCC(=O)N3)cc1C,1%,-21%,.,.,.
Nc1ccc2c(c1)CC(=O)c1ccccc1S2,-5%,3%,8%,20%,-43%
Cc1cccc(-n2nnc(-c3nc(-c4cccs4)no3)c2N)c1C,1%,?,11%,.,-65%
N[C@H](C(=O)O)[C@H](Cc1ccccc1)C(=O)O,.,.,.,1%,.
O=S(=O)(c1ccsc1)N1CCN(c2nc(-c3cccs3)nc3ccccc23)CC1,0%,4%,.,.,.
Nc1cc(-c2ccccc2)c[nH]c1=O,5.8µM*,7.3µM*,.,.,.
CCOc1ccc(NC(=O)C2CCN(S(=O)(=O)c3ccc4c(c3)NC(=O)C(C)S4)CC2)cc1 (stereo not drawn),-14%,15µM*,2%,0%,25%
CC(=O)c1ccc(N2CCN(c3ccc(C(F)(F)F)cn3)CC2)cc1,0%,9.2µM*,0%,5%,-10%
CC1(C)CC(=O)C=C(NC2=CC3OC(c4ccccc4)OCC3OC2=O)C1 (stereo not drawn),?,16µM*,8%,14%,27%
O=C(c1cc(S(=O)(=O)N2CCCCC2)ccc1Cl)N1CCOCC1,-1%,0%,0%,-7%,1%
C=CC[C@@H](CC(=O)N(CCO)Cc1ccccc1)C(=O)N[C@H](COC(=O)[C@@H](CC=C)Cc1ccc(F)cc1)Cc1ccccc1,-29%,?,-2%,.,.
COc1ccc(-c2onc(C)c2C)cc1S(=O)(=O)NC1CCC(C)CC1 (stereo not drawn),-24%,21µM*,1%,.,9%
O=C(Nc1ccccc1)NN(C(=O)CCl)c1ccccc1,?,21µM*,?,-3%,?
SMILES,A549 viability,Nrf2 block,Nrf2 activator,Mito fusion yeast,miR-21 act
COc1ccc(C2=C(N3CCN(c4cccc(C)c4C)CC3)c3ccccc3C2=O)cc1,?,-4%,0%,.,-9%
CC(C)CN(CC(C)C)C(=S)Nc1ccc(Cl)cc1,-22%,26µM*,6%,3%,23%
Cc1ccc(C)c(Oc2cc(NC(=O)CCCn3nc(C)c([N+](=O)[O-])c3C)cc([N+](=O)[O-])c2)c1,?,23µM*,3%,13%,-10%
CCOc1ccc(-c2nnc(SCC(=O)Nc3cccc(OC)c3)nc2-c2ccc(OCC)cc2)cc1,6%,.,0%,.,1%
Cc1cccc(-c2nc(CSCC(=O)N3CCN(c4cccc(C)c4C)CC3)c(C)o2)c1,-27%,.,2%,.,20%
CCOc1ccc(CNC(=O)c2cc3c(=O)oc4ccc(C)cc4c3s2)cc1,0%,25%,-1%,.,-3%
Cn1nnnc1Sc1ncnc2scc(-c3cccc(F)c3)c12,?,?,?,-10%,.
Cc1ccc2nc(N3CCC(C(=O)N4CCN(c5cccc(Cl)c5)CC4)CC3)[nH]c2c1,?,.,9%,.,17%
Cc1cc(C(=O)CSc2nnc(-c3cccs3)o2)c(C)n1-c1ccccc1,-3%,21µM*,-1%,6%,10%
COc1cccc(OC)c1Nc1nc(C)nc2c1nnn2Cc1ccccc1Cl,-1%,6%,-1%,5%,0%
COc1cc(C(=O)Nc2sc(C)c(C)c2C(=O)O)cc(OC)c1OC,0%,-26%,7%,2%,3%
COc1ccc(OC)c(-c2cc(C(=O)NCc3ccco3)no2)c1,2%,4%,11µM*,4%,-40%
Cc1cn2c(=O)cc(COC(=O)c3ccc(NC(=O)C(C)Oc4ccccc4)cc3)nc2s1 (stereo not drawn),0%,.,2%,.,?
COc1ccc(CNC(=O)Cn2nc(C)c3c(C)n(-c4ccc(C)cc4)nc3c2=O)cc1OC,-11%,23µM*,-1%,-4%,1%
Cc1ccccc1C(=O)Nc1ccc(S(=O)(=O)N2CCC(c3nc4ccccc4s3)CC2)cc1,-1%,3%,0%,.,0%
COc1ccc2oc3cc(C)[n+]([O-])c(-c4ccc(Br)cc4)c3c2c1,?,23µM*,0%,20%,1%
